Experimental data taken from PubChem BioAssay (Tox21).
Results filed as inconclusive are left out. Calls of active or inactive are those of the source. Unless noted, the call rests on the fitted dose curve; in most records, active means well fitted curve in the direction sought with a large enough effect in the repeat runs; inconclusive means weak or mixed curves; inactive means no such curve, though single readings can be large; an effect the other way counts as inactive or inconclusive.

Tests used:
[1] = qHTS assay to identify small molecule agonists of the peroxisome proliferator-activated receptor delta (PPARd) signaling pathway - cell viability counter screen (AID 743211); further: nearly all actives have a fitted effect of over 55% in size
Summary of the method: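 Viability was measured as CellTiter-Glo luminescence (30 min, room temperature) in the same wells as the beta-lactamase readout. GeneBLAzer PPARd UAS-bla HEK293H cells received compound after 5 h plating and were incubated 17 h at 37 C.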

[2] = qHTS assay to identify small molecule antagonists of the peroxisome proliferator-activated receptor delta (PPARd) signaling pathway - cell viability counter screen (AID 743213); further: nearly all actives have a fitted effect of over 50% in size
Summary of the method: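 PPARd-bla HEK293H cells were treated with compounds plus agonist L165041 (300 nM final) for 17 h at 37 C. Viability was then read in the same wells by CellTiter-Glo luminescence after 30 min at room temperature.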

[3] = qHTS assay to identify small molecule agonists of the farnesoid-X-receptor (FXR) signaling pathway - cell viability counter screen (AID 743218); further: nearly all actives have a fitted effect of over 45% in size
Summary of the method: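 Viability of FXR-bla HEK 293T cells is measured by ATP-based CellTiter-Glo luminescence following 16 h compound treatment at 37 C and a prior 2 h room-temperature beta-lactamase substrate step.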

[4] = qHTS assay to identify small molecule antagonists of the farnesoid-X-receptor (FXR) signaling pathway - cell viability counter screen (AID 743221; active means well fitted cell-killing curve with a large enough effect in the repeat runs, not every such curve was filed as active; further: nearly all actives have a fitted effect of over 50% in size)
Summary of the method: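 Cytotoxicity counter screen run in the FXR-bla reporter wells: HEK 293T cells exposed to compound with 50 uM (final) chenodeoxycholic acid for 16 h, 37 C, then viability measured by CellTiter-Glo luminescence after 30 min, room temperature.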

[5] = biological target: Vitamin D3 receptor (Homo sapiens) (UniProt P11473); assay: qHTS assay to identify small molecule agonists of the vitamin D receptor (VDR) signaling pathway (AID 743222; calls by dose curve)
Sequence of Vitamin D3 receptor (Homo sapiens) (P11473 whole entry, looked up): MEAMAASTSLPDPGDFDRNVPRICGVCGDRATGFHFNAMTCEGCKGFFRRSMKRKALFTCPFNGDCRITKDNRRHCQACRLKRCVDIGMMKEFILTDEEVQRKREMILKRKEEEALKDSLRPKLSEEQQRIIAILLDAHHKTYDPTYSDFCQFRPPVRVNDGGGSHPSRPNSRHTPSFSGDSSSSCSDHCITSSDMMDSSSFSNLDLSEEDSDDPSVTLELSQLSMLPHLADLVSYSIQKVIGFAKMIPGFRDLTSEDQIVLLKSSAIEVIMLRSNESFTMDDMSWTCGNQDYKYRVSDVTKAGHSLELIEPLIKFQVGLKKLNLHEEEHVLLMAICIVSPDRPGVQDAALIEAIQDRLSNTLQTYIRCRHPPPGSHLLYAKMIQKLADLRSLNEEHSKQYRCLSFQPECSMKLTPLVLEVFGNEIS
Summary of the method: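 Fluorescence from cleaved LiveBLAzer B/G FRET substrate served as readout. VDR-bla cells had been treated 16 h at 37C with test compounds in DMSO, following a 4 h settling period, and substrate was loaded for 2 h at RT.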

[6] = biological target: Vitamin D3 receptor (Homo sapiens) (UniProt P11473); assay: qHTS assay to identify small molecule antagonists of the vitamin D receptor (VDR) signaling pathway (AID 743223; active means well fitted inhibition curve with a large enough effect in the signal ratio in the repeat runs, not every such curve was filed as active; the % refers to the signal ratio)
Summary of the method: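 Antagonist mode: compound added to VDR-bla cells alongside agonist 1alpha,25-dihydroxyvitamin D3 (3 nM final), incubation 16 h at 37C. Read-out is LiveBLAzer FRET fluorescence, 2 h at room temperature.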

[7] = qHTS assay to identify small molecule agonists of the vitamin D receptor (VDR) signaling pathway - cell viability counter screen (AID 743224); further: series mostly up to about 63 µM; nearly all actives have a fitted effect of over 50% in size
Summary of the method: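 Compounds were pin-transferred onto VDR-bla cells plated 4 h earlier; following 16 h incubation at 37C, cell viability was quantified by CellTiter-Glo luminescence after 30 min at room temperature.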

[8] = qHTS assay to identify small molecule antagonists of the vitamin D receptor (VDR) signaling pathway - cell viability counter screen (AID 743225); further: nearly all actives have a fitted effect of over 50% in size
Summary of the method: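 Cytotoxicity counter screen read by CellTiter-Glo luminescence (30 min, room temperature) in the same wells as the VDR-bla antagonist readout. HEK 293T VDR-UAS-bla cells had 16 h at 37C with compound and 3 nM (final) 1-alpha,25-dihydroxyvitamin D3, then 2 h with FRET substrate.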

[9] = qHTS assay to identify small molecule agonists of the NFkB signaling pathway (AID 1159509; active means well fitted curve in the direction sought with a large enough effect in the signal ratio in the repeat runs, not every such curve was filed as active; the % refers to the signal ratio; further: series mostly up to about 61 µM)
Summary of the method: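 Agonist activity was read as beta-lactamase-driven FRET change (460 and 530 nm emission, 405 nm excitation) following 1.5 hr substrate loading at room temperature. Beforehand, ME-180 NFkB-bla reporter cells were treated with compounds for 5 hr at 37 C.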

[10] = qHTS assay to identify small molecule agonists of the NFkB signaling pathway - cell viability counter screen (AID 1159515; calls by dose curve; further: series mostly up to about 61 µM; nearly all actives have a fitted effect of over 55% in size)
Summary of the method: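 Parallel cytotoxicity counter screen in ME-180 cells carrying an NFkB-response-element beta-lactamase reporter, 2,000 cells/well. Compound exposure lasted 5 hr at 37 C, 5% CO2. Cell viability was quantified by CellTiter-Glo luminescence.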

[11] = qHTS assay to identify small molecule agonists of the endoplasmic reticulum stress response signaling pathway (AID 1159516; active means well fitted activation curve with a large enough effect in the signal ratio in the repeat runs, not every such curve was filed as active; the % refers to the signal ratio)
Summary of the method: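 Using a HeLa line with an ESRE-driven beta-lactamase gene, agonist activity was measured by FRET substrate fluorescence (460 and 530 nm emission) after cells were treated with compounds for 5 hr at 37 C and 5% CO2.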

[12] = qHTS assay to identify small molecule agonists of the endoplasmic reticulum stress response signaling pathway - cell viability counter screen (AID 1159517; calls by dose curve)
Summary of the method: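 In parallel with the ESRE reporter read, cytotoxicity was scored by CellTiter-Glo luminescence (30 min, room temperature) on HeLa ESRE-bla cells dosed for 5 hr.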

[13] = qHTS assay to identify small molecule antagonists of the retinoid-related orphan receptor gamma (ROR-gamma) signaling pathway - cell viability counter screen (AID 1159520); further: nearly all actives have a fitted effect of over 50% in size
Summary of the method: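 Tet-on ROR gamma CHO cells were given compounds for 2 hr, then doxycycline hyclate at 1 uM final, and incubated 16 hr at 37 C. Viability was measured as ATP content by CellTiter-Glo luminescence.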

[14] = qHTS assay to identify small molecule agonists of the AP-1 signaling pathway - cell viability counter screen (AID 1159525; calls by dose curve; further: nearly all actives have a fitted effect of over 55% in size)
Summary of the method: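 Same-well cytotoxicity counter screen of the Tox21 10K library in ME-180 cells. The readout is ATP-dependent luminescence after 5 h compound treatment. Data are normalised to DMSO and tetra n-octyl ammonium bromide controls.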

[15] = qHTS assay to identify small molecule agonists of the AP-1 signaling pathway (AID 1159526; calls by dose curve)
[16] = biological target: Peroxisome proliferator-activated receptor delta (Homo sapiens) (UniProt Q03181); assay: qHTS assay to identify small molecule agonists of the peroxisome proliferator-activated receptor delta (PPARd) signaling pathway (AID 743212; calls by dose curve)
Sequence of Peroxisome proliferator-activated receptor delta (Homo sapiens) (Q03181 whole entry, looked up): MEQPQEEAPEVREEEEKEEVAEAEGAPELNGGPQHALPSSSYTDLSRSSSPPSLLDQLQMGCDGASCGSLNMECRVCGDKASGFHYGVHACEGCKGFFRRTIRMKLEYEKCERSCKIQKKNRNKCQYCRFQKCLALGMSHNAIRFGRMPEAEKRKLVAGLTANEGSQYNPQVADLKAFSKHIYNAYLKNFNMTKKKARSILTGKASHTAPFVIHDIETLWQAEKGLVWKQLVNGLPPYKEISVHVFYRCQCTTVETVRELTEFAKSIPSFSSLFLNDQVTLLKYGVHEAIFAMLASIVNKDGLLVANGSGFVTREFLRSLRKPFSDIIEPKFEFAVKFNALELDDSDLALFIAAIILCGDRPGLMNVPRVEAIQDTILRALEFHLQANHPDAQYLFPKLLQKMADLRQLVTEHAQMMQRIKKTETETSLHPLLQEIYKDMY
Summary of the method: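 Tox21 library screened in GeneBLAzer PPARd UAS-bla HEK293H cells. After compound treatment at 37 C, a FRET-based beta-lactamase substrate was applied for 2 h and fluorescence recorded.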

[17] = biological target: Peroxisome proliferator-activated receptor delta (Homo sapiens) (UniProt Q03181); assay: qHTS assay to identify small molecule antagonists of the peroxisome proliferator-activated receptor delta (PPARd) signaling pathway (AID 743215; active means well fitted inhibition curve with a large enough effect in the signal ratio in the repeat runs, not every such curve was filed as active; the % refers to the signal ratio;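 further: cells stimulated with agonist L165041 at 300 nM final during compound exposure; series mostly up to about 62 µM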)
Summary of the method: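 Plated HEK293H PPARd-bla cells rested 5 h at 37 C and 5% CO2. Compound, then agonist L165041 at 300 nM final, was added; 17 h at 37 C followed. Substrate loading, 2 h room temperature, fluorescence measured.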

[18] = biological target: Nuclear receptor ROR-gamma (Homo sapiens) (UniProt P51449); assay: qHTS assay to identify small molecule antagonists of the retinoid-related orphan receptor gamma (ROR-gamma) signaling pathway (AID 1159521)
Summary of the method: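 Antagonist read-out: drop in luminescence (ONE-Glo) from an RORE-LUC reporter in CHO cells with doxycycline-inducible ROR-gamma; 2 hr compound pretreatment, 1 uM doxycycline, 16 hr incubation at 37 C.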

[19] = biological target: Bile acid receptor (Homo sapiens) (UniProt Q96RI1); assay: qHTS assay to identify small molecule agonists of the farnesoid-X-receptor (FXR) signaling pathway (AID 743220; active means well fitted activation curve with a large enough effect in the signal ratio in the repeat runs, not every such curve was filed as active; the % refers to the signal ratio)
Sequence of Bile acid receptor (Homo sapiens) (Q96RI1 whole entry, looked up): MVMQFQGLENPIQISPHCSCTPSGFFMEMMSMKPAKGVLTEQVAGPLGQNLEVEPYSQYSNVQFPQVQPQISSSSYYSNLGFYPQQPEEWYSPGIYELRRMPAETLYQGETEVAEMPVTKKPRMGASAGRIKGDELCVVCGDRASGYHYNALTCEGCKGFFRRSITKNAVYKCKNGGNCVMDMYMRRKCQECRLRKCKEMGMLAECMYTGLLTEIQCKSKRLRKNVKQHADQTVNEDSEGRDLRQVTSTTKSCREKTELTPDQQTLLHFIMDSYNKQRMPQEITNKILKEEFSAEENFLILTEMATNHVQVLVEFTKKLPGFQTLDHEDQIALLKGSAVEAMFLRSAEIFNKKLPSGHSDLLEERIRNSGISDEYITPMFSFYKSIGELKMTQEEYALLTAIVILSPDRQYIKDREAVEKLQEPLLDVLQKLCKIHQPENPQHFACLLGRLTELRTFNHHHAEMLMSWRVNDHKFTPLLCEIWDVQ
Summary of the method: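 FXR-UAS-bla HEK 293T cells carrying a UAS-driven beta-lactamase reporter were plated for 5 h at 37C/5% CO2, then exposed to DMSO-dissolved Tox21 10K compounds for 16 h at 37C. A LiveBLAzer B/G FRET substrate was loaded for 2 h at room temperature before fluorescence reading.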

Measured: Potency

CC(C)NCC(O)COc1ccc(CCOCC2CC2)cc1 (stereo not drawn)
not listed: [16] | [17] | [18] | [19]
inactive: all other assays above

CC(C)OC(C)C
not listed: [12] | [14] | [19]
inactive: all other assays above

C[C@]12C(=O)OC(=O)[C@H]1[C@H]1C=C[C@@H]2C1
not listed: [2] | [12] | [15] | [17] | [19]
inactive: all other assays above

CCOC(=O)[C@H](CCc1ccccc1)N[C@@H](C)C(=O)N1Cc2cc(OC)c(OC)cc2C[C@H]1C(=O)O
not listed: [4] | [12] | [18] | [19]
inactive: all other assays above

Cc1onc(-c2ccccc2)c1C(=O)Cl
not listed: [6] | [16] | [17] | [18]
inactive: all other assays above

C[C@]12CCC(=O)C=C1CC[C@@H]1[C@@H]2CC[C@@]2(C)[C@H]1CC[C@]2(O)C(=O)CO
not listed: [12] | [15] | [19]
inactive: all other assays above

CC(C)(CO)[C@@H](O)C(=O)NCCC(=O)O
not listed: [5] | [12] | [18] | [19]
inactive: all other assays above

CCN(CC)CCNC(=O)COc1ccc(Cl)cc1
not listed: [5] | [6] | [12] | [18] | [19]
inactive: all other assays above

CCCCNc1ccc(C(=O)OCCN(CC)CC)cc1
not listed: [2] | [6] | [11] | [15] | [19]
inactive: all other assays above

Cc1ccc(C=O)s1
not listed: [9] | [15] | [19]
inactive: all other assays above

CCN1CC(CCN2CCOCC2)C(c2ccccc2)(c2ccccc2)C1=O (stereo not drawn)
not listed: [6] | [11] | [17] | [18]
inactive: all other assays above

Cc1cc2c(s1)Nc1ccccc1N=C2N1CCN(C)CC1
not listed: [4] | [11] | [14] | [15] | [16] | [19]
inactive: all other assays above
